mHTT CaM bind = mHTT-calmodulin interaction abrogation; inhibition, % at 15 µM; AlphaScreen His-mHTT/GST-CaM binding, luminescence; P42858; 190,000 compounds, 3.6% hits
Pf apPOL inh = Pf-apPOL DNA polymerase inhibition; Recombinant Pf-apPOL, molecular beacon fluorescence, 1.5 h; inhibition, % at 10 µM; 210,000 compounds, 0.25% hits; AID 1794808
Of the large screens only hits and unclear results are named; the others gave an inactive call; ! = not confirmed by another sample. Hits are enriched below; roughly 3.5% of the tested compounds scored in any of these assays. Cut-off read from the data, not from the text of the source: active = inhibition above about 50%; inactive = the rest.

COc1ccc(OCC(=O)N2CCc3c(c(C(=O)NCc4ccccc4)nn3C)C2)cc1	none
CC(C)NC(=O)N1CCCC(c2cccc(C(=O)NCCCN3CCCC3)c2)C1 (centres undefined)	none
CCn1nnc2c(SCC(=O)Nc3ccc(F)c(Cl)c3)ncnc21	none
Cc1ccc(/C=C2\N=C(c3ccc(C)c([N+](=O)[O-])c3)OC2=O)o1	none
CCN1c2cc(C)ccc2-n2cccc2C12CCN(C(=O)c1ccc(F)cc1)CC2	mHTT CaM bind 85
N#CC1=C(N)N(c2ccc(Cl)cc2)C2=C(C(=O)CCC2)C1c1cccnc1 (centres undefined)	none
O=C(O)c1ccc(N2N=C(C(F)(F)F)/C(=C/c3ccc(-c4ccccc4[N+](=O)[O-])o3)C2=O)cc1	mHTT CaM bind 50.0
CCc1ccc(C(=O)N2CCCC(c3cccc(C(=O)NCc4ccco4)c3)C2)cc1 (centres undefined)	none
O=C(NC(Nc1ccc(Cl)cc1)C(=O)c1ccccc1)c1ccco1 (centres undefined)	none
O=C1c2ccccc2NC(c2ccc(Cl)cc2Cl)N1O (centres undefined)	none
CC(=O)c1cccc(NC(=O)c2cc(S(=O)(=O)N3CCCCC3)ccc2Cl)c1	none
CCC(=O)Nc1cccnc1-c1ccc(C(=O)Nc2ccccc2OC)cc1	none
Cc1ccc(CNC(=O)c2cnn3c(C)c(Cc4cccc(Br)c4)c(C)nc23)cc1	none
CCOc1ccc(CN2CCCC2c2cc(C(C)C)no2)cc1OC (centres undefined)	none
CCC(C)NC(=O)c1cnn2c(C)c(Cc3ccccc3C)c(C)nc12 (centres undefined)	mHTT CaM bind 87.0
COc1ccccc1C1=NOC(C(=O)Nc2ccc3c(c2)OCO3)C1 (centres undefined)	none
CCN(CC)c1ccc(Nc2nc(-c3c(C)nc4sccn34)cs2)cc1	mHTT CaM bind 93
COc1cc(C2=NC(=CC=Cc3ccccc3)C(=O)O2)cc(OC)c1OC	none (no result: mHTT CaM bind)
O=C(O)c1ncnc2nc[nH]c12	mHTT CaM bind 99.1 (no result: Pf apPOL inh)
Cc1nnc2cc(N3CCN(Cc4csc5c4CCCC5)CC3)cnn12	none
COc1cc(OC)c(OC)cc1/C=C1\N=C(c2ccccc2)OC1=O	none
Cc1ccc(NC(=O)CCC(=O)O)c(C(=O)c2ccccc2)c1	none
CCCCC(=O)N1CCN(c2nc(C(C)C)c3c(c2C#N)CC(C)(C)OC3)CC1	none
N#Cc1cc2c(N)c(C(=O)c3ccccc3)sc2nc1N	none
OC(CN1CCNCC1)Cn1c2ccccc2c2cc(Br)ccc21 (centres undefined)	mHTT CaM bind 51
O=C(CC1(O)C(=O)N(Cc2ccccc2)c2ccccc21)c1ccc(Br)s1 (centres undefined)	mHTT CaM bind 52
COc1ccccc1C(NC(=O)C1CCCCC1)c1ccc2cccnc2c1O (centres undefined)	mHTT CaM bind 100
COc1cccc(NC(=O)N2CCN(c3ccc(Nc4cc(C)ccn4)nn3)CC2)c1	mHTT CaM bind 99
O=C(Nc1cccc(F)c1)OCCCN1CCC2(CCC(c3ccccc3)CC2)C1 (centres undefined)	mHTT CaM bind 50.1
COc1ccc(/C=C2\N=C(c3ccc(OC)cc3Cl)OC2=O)cc1	none
CCCCOC(=O)C1C2C=CC3(CN(c4cccc(C)c4)C(=O)C13)O2 (centres undefined)	none
O=C(NCCCN1CCCC1)C1CCN(c2nnc3ccc(Cl)cn23)CC1	none
CCCCC[C@H]1CN(Cc2ccc(OC)cc2)C(=O)[C@@H]1CC(=O)NCc1ccccc1	mHTT CaM bind 53.6
CCOC(=O)C(Oc1ccc2c(=O)c(-c3ccccc3OC)coc2c1)c1ccccc1 (centres undefined)	mHTT CaM bind 58!
CCOc1ccccc1-n1cc(-c2cc3ccccc3oc2=O)[nH]c1=O	none
COc1nn(C)cc1C(=O)NCCC1CCCCN1S(=O)(=O)c1cccs1 (centres undefined)	none
Cc1ccc(/C=C2\N=C(c3cccc(F)c3)OC2=O)o1	none
Cc1cccc(N2CCN(Cc3ccc(-c4ccccc4[N+](=O)[O-])o3)CC2)c1C	mHTT CaM bind 59
Nc1nc(O)c(C2=c3cc(Br)cc(Br)c3=NC2=O)s1	none
Cc1ccc2c(c1)/C(=C/c1ccc(Br)cc1)c1cccnc1-2	none (no result: Pf apPOL inh)
O=C(/C=C/c1ccccc1)NC(NC1CCCCC1)C(Cl)(Cl)Cl (centres undefined)	Pf apPOL inh 112.5
O=C(CN1CCN(C(=O)c2ccco2)CC1)Nc1c2c(nc3c1CCC3)CCCC2	none
CCn1c(-c2cc(NC(=O)C3CC3)n[nH]2)cc2ccc(OC)cc21	none
O=S(=O)(c1cccn2cnnc12)N(Cc1ccccc1F)c1ccc(F)c(F)c1	mHTT CaM bind 60.7
CN(Cc1ccccc1)S(=O)(=O)c1ccc(F)c(C(=O)Nc2ccc(F)c(Cl)c2)c1	none
Cc1cccc(N2CCN(C(=O)c3ccc(SCc4cccnc4)c([N+](=O)[O-])c3)CC2C)c1 (centres undefined)	mHTT CaM bind 98
CC(C)CC(=O)N1CCc2cn(C)c3cccc(c23)C1	none
CC(C)Oc1ccc(C(=O)Nc2cc(-c3nc4ncccc4o3)ccc2Cl)cc1	none
COc1ccc(C2CC(=O)C3=C(C2)Nc2ccccc2NC3c2ccc(N(C)C)cc2)cc1OC (centres undefined)	mHTT CaM bind 52
CC(=O)Nc1nc(C)c(-c2csc(Nc3ccc(N(C)C)cc3)n2)s1	mHTT CaM bind 95.9
COc1ccccc1CN1CCc2nc(N3CCN(c4ccccc4F)CC3)ncc2C1	none
C(=Nc1ccc(Nc2ccccc2)cc1)c1ccccc1	mHTT CaM bind 86.0
N#C/C(=C\c1ccc(-c2ccccc2[N+](=O)[O-])o1)C(=O)Nc1ccccc1C(=O)O	none
O=C(c1nc(-c2cccc(F)c2)n2c1CCCCC2)N1CCN(c2ccccc2)CC1	mHTT CaM bind 78.0
COc1ccc(Nc2ncc3c(n2)CCN(Cc2cc(Br)cs2)C3)cc1	mHTT CaM bind 66
CC12CC(NC(=O)N1c1ccc(F)cc1F)c1cc([N+](=O)[O-])ccc1O2 (centres undefined)	none
Cc1ccc(S(=O)(=O)N2CCC(=O)N([C@H](COCc3cccc(Cl)c3)C(C)C)CC2)cc1	none
O=C1OC(c2cccc(Cl)c2)=N/C1=C\c1cccc(I)c1	none
CC1(C)C(C=C(Cl)Cl)C1C(=O)Nc1ccc(S(=O)(=O)Nc2ncccn2)cc1 (centres undefined)	none
Cc1cccc(C2C(C(=O)NCc3ccncc3)c3ccccc3C(=O)N2C2CC2)c1 (centres undefined)	none
Cc1nc2c(C(=O)NC3CCCCC3)cnn2c(C)c1Cc1ccccc1Cl	none
Oc1ccc(C(c2c[nH]c3ccccc23)c2c[nH]c3ccccc23)cc1O	none
COc1cccc(CNc2ccc3c(c2)ncn3C)c1O	none
Cc1ccc(OCc2nc3ccccc3n2C(C)C)cc1	none
CC1=C(C(=O)Nc2cccc(F)c2)C(c2cccnc2)C2=C(CCCC2=O)N1 (centres undefined)	none
O=c1nc2s/c(=C\c3ccc(Br)cc3)c(=O)n2nc1Cc1ccccc1	none
COc1ccc(-n2c(CCC(=O)O)ccc2-c2cccs2)c(OC)c1	mHTT CaM bind 55.0
CN(C)c1cccc(C2=COC3(CCCN(C(=O)c4ccc(Cl)cc4)C3)C2)c1 (centres undefined)	none
Cc1ccc(C)c(S(=O)(=O)N2CCCC(C)(C(=O)NCc3ccccc3)C2)c1 (centres undefined)	none
COc1ccccc1N1COc2cc(C)c(Cl)c(C)c2C1	mHTT CaM bind 100
COc1ccc(Cl)cc1NC(=O)CSc1nc(=O)n(CCCO)c2c1CCCC2	mHTT CaM bind 57
COc1ccc(CNc2ccc(F)c(Cl)c2)c(OC)c1	none
CNC(=O)C1=CCN(C(=O)c2ccc(F)cc2F)CC1	none
COc1ccc2oc(C)c(C(C)=O)c2c1	Pf apPOL inh 97.8
CCCC1=NN(c2ccccc2)C(=O)/C1=C/c1cc(OC)c(OC)cc1Cl	none
